Measurements taken from paper PMC3218832.

Experiments:
Assay in all cases: protein binding microarray; high values mean tight binding
Conditions in all cases: dsDNA, one strand shown
[1] = target: RELARELA (p65 homodimer) (Homo sapiens, UniProt Q04206 1-307)
[2] = target: p50p50 homodimer (Homo sapiens, UniProt P19838 7-356)
[3] = target: T1, p52p52 homodimer (Homo sapiens, UniProt Q00653 4-332)
T1 sequence: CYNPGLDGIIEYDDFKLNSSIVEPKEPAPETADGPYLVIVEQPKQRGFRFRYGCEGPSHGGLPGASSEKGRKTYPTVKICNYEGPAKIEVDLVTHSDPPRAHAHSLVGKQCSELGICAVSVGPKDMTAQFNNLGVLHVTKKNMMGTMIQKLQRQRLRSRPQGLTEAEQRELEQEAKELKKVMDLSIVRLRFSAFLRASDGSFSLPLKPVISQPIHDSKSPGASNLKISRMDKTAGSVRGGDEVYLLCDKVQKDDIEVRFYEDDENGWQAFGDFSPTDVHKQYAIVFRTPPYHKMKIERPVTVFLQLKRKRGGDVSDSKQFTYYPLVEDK

[4] = target: RELA (p65) subunit of heterodimer;p50 subunit (Homo sapiens;Homo sapiens, UniProt Q04206;P19838 1-307;7-356)
Sequence of RELA (p65) subunit of heterodimer;p50 subunit (Q04206 1-307, chain 1 of 2): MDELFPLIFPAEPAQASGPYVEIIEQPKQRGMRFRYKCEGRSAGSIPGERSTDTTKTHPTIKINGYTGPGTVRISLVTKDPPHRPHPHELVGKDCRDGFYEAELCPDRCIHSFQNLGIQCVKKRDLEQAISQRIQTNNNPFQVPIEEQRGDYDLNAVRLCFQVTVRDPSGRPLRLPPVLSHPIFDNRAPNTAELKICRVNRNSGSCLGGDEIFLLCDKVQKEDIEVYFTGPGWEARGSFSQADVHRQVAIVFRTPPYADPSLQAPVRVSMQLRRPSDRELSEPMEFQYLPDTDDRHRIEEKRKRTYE
Sequence of RELA (p65) subunit of heterodimer;p50 subunit (P19838 7-356, chain 2 of 2): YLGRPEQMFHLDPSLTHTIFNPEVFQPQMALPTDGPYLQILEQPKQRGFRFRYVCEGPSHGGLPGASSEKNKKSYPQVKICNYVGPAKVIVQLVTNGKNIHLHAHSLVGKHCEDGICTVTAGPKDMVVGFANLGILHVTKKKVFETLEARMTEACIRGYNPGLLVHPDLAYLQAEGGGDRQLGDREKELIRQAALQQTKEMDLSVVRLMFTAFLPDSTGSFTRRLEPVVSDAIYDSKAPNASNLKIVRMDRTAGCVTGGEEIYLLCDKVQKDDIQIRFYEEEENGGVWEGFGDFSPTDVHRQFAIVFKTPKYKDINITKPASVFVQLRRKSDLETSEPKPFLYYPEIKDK

[5] = target: RELA (p65) subunit of heterodimer;p52 subunit (Homo sapiens;Homo sapiens, UniProt Q04206;Q00653 1-307;4-332)
[6] = target: RELB subunit;p50 subunit (Homo sapiens;Homo sapiens, UniProt Q01201;P19838 120-401;7-356)
[7] = target: T2, RELB subunit;p52 subunit (Homo sapiens;Homo sapiens, UniProt Q01201;Q00653 120-401;4-332)
T2 sequence 1: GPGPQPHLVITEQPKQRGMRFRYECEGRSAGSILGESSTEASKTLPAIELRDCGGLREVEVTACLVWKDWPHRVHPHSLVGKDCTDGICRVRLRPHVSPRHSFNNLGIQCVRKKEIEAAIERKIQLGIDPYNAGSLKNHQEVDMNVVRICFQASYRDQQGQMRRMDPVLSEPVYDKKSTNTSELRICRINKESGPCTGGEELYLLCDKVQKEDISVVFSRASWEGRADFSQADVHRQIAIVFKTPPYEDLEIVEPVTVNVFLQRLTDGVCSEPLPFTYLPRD
T2 sequence 2: T1 sequence

[8] = target: C-Rel subunit;p50 subunit (Homo sapiens;Homo sapiens, UniProt Q04864;P19838 1-285;7-356)
[9] = target: T3, C-Rel subunit;p52 subunit (Homo sapiens;Homo sapiens, UniProt Q04864;Q00653 1-285;4-332)
T3 sequence 1: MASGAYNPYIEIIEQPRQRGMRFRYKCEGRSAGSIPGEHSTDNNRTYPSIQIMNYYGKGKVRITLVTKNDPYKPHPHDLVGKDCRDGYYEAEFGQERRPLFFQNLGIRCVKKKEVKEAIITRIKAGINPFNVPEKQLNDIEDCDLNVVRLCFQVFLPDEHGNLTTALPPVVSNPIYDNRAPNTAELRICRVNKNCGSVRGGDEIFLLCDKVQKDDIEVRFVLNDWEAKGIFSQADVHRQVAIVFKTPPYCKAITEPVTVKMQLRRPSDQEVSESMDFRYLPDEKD
T3 sequence 2: T1 sequence

Sequence of p50p50 homodimer (P19838 7-356): as the sequence (P19838 7-356, chain 2 of 2) above
Sequence of RELARELA (p65 homodimer) (Q04206 1-307): as the sequence (Q04206 1-307, chain 1 of 2) above

Sequence	binding signal [1] [z-score]	binding signal [2] [z-score]	binding signal [3] [z-score]	binding signal [4] [z-score]	binding signal [5] [z-score]	binding signal [6] [z-score]	binding signal [7] [z-score]	binding signal [8] [z-score]	binding signal [9] [z-score]
GGGGGAACCCC	2.66	1.15	3.25	2.25	3.23	2.62	2.86	2.58	3.54
AAGATGGCCCT	-0.837	-0.78	-0.556	-0.621	-0.715	-0.275	-0.142	-0.828	-0.686
CAGGGGTTCCT	-0.143	0.529	0.77	-0.0941	0.55	-0.0145	0.388	-0.324	0.485
AGGATAGCCCT	-0.44	-1.05	-0.582	-0.78	-0.902	-0.841	-0.772	-0.982	-0.688
CAGTGAGTCCC	0.14	0.525	0.308	0.411	0.115	0.511	0.164	0.393	0
CGATACCTCCC	-0.139	-0.527	-0.392	-0.477	-0.641	-0.466	-0.506	-0.897	-0.543
GAAGGTGCCCT	-0.528	-0.946	-0.486	-0.722	-0.698	-0.821	-0.597	-1.15	-0.907
AGGTAAACCCC	1.17	0.722	2.16	1.25	1.68	0.79	1.51	0.88	2.02
AGGGGGGCCCT	-0.0645	0.812	0.991	0.478	1.13	0.542	1.2	0.525	1.04
CGAAGTGTCCT	-0.41	-1.95	-0.44	-0.957	-0.797	-1.13	-0.796	-1.19	-0.64
CAAGAGGTCCC	1.23	-0.219	0.0202	-0.152	-0.417	0.271	0.113	-0.21	-0.201
GGGGACACCCC	0.873	0.656	2.83	1.56	2.26	1.68	2.1	1.26	2.35
CAAAGGCTCCT	-0.998	-1.36	-0.784	-1.16	-1.16	-1.21	-1.07	-1.99	-1.13
AGGGTTGCCCT	-0.236	-1.22	-0.523	-0.681	-0.727	-0.807	-0.774	-0.341	-0.29
AGGATTTCCCT	1.99	1.23	2.18	1.44	1.61	1.58	1.91	1.36	1.67
